Compound activity: PubChem, Broad Institute
NOMO-1 viab: STK33 inhibitor candidate reducing NOMO-1 cell viability; 7.5% of 37,000 active; NOMO-1 AML viability, CellTiter-Glo luminescence, 72 h; inhibition, % (no concentration beside the values); AID 2330; in the data active = inhibition above about 80%; inconclusive = no clear call, values can overlap the other calls
STK33 kin inh: inhibitors of human STK33 kinase; 0.44% of 27,000 active; ADP-Glo luminescence, MBP substrate; inhibition, % at 12.5 µM; in the data active = inhibition above about 20%; inconclusive = no clear call, values can overlap the other calls
Target sequence (Q9BYT3 whole entry, looked up): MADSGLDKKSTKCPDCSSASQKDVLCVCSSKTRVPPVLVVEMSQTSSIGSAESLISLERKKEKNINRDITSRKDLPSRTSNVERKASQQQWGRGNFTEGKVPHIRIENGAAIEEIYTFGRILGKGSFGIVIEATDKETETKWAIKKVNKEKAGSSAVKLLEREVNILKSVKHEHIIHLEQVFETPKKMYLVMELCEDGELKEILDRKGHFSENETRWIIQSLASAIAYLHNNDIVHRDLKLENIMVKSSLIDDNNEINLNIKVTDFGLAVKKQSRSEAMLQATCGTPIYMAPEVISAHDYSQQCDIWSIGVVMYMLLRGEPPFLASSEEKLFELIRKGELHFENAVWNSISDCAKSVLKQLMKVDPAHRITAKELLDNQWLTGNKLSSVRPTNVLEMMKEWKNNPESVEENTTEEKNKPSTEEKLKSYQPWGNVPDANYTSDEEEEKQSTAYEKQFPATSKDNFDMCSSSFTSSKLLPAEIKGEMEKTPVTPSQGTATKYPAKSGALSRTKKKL
PD-1 reverse act: activators reversing PD-1 mediated T-cell inhibition; 29,000 tested, under 10 active; primary human CD4 T cells, PD-L1 beads, CellTiter-Glo 96 h; activation, % (concentration not given with the values); call rule not given here;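 also: 0% = median vehicle wells and 100% = positive control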
Active calls of the source: *; ? = inconclusive; / = no result given. The sample as a whole holds a higher share of hits than the screen did.

SMILES | NOMO-1 viab | STK33 kin inh | PD-1 reverse act
O=C1c2cccc3cccc(c23)C(=O)N1CCCSc1n[nH]c(-c2ccc(F)cc2)n1 | 25.8 | -3.6 | /
C[C@H](CO)N1C[C@H](C)[C@@H](CN(C)Cc2ccc(Cl)c(Cl)c2)Oc2c(NC(=O)Nc3cccc4ccccc34)cccc2C1=O | 115.2* | / | -4.5
C[C@@H]1CCCCO[C@@H](CN(C)Cc2ccc(C(=O)Nc3ccccc3N)cc2)[C@@H](C)CN([C@H](C)CO)C(=O)c2cc(NS(=O)(=O)c3ccccc3)ccc2O1 | 139.6* | / | -1.2
Cc1ccc(S(=O)(=O)Nc2ccc3c(c2)CC(=O)N([C@@H](C)CO)C[C@H](C)[C@H](CN(C)CC2CCCCC2)O3)cc1 | 102.0* | 1.7 | -0.9
O=C1NC(=O)c2cc(-c3ccccc3)ccc21 | -12.6 | / | 0.4
CSc1cccc(NC(=O)CN(c2ccc3c(c2)OCCO3)S(C)(=O)=O)c1 | 15.4 | -3.7 | 3.8
COc1ccc(-n2c(CSc3nnc(-c4ccc(OC)c(OC)c4)n3-c3ccccc3)n[nH]c2=S)cc1 | 30.0 | -0.4 | 0.3
CC(Oc1ccc(C(=O)NC2CCCCC2)cc1)C(=O)Nc1ccccc1C(F)(F)F (stereo not given) | 13.2 | 1.4 | /
C[C@H]1CN([C@@H](C)CO)C(=O)c2cc(NC(=O)Nc3cccc4ccccc34)ccc2O[C@@H]1CN(C)Cc1ccccc1 | 22.7 | / | -3.2
Cc1sc(NC(=O)Cn2nc(C(F)(F)F)cc2C)c(C(N)=O)c1C | 118.2* | / | -1.0
Cc1cc(C)c(C)c(Cn2c(CCCO)nc3ccccc32)c1C | 71.0 | 0.6 | -5.3
O=C(O)[C@H]1O[C@@H](Oc2c(-c3ccccc3)cc(O)c(-c3ccccc3)c2O)[C@H](O)[C@@H](O)[C@@H]1O | 7.8 | 0.2 | 0.9
COc1cc(C2NCCS2)cc(OC)c1OC (stereo not given) | 23.5 | 2.1 | 2.4
CCc1nc(SCC(=O)N(c2ccccc2)c2ccccc2)n[nH]1 | 29.9 | 4.3 | 0.1
Cc1noc(C)c1S(=O)(=O)Nc1cccc2c1O[C@@H](CN(C)Cc1ccc(C(=O)Nc3ccccc3N)cc1)[C@@H](C)CN([C@H](C)CO)C2=O | 82.5* | / | 0.5
C[C@H]1CN([C@@H](C)CO)C(=O)Cc2cc(NS(=O)(=O)c3ccccc3)ccc2O[C@H]1CN(C)Cc1ccc(Cl)c(Cl)c1 | 100.2* | 5.9 | 0.2
COc1ccc2ccc(=O)oc2c1CC(O)C(C)(C)OC (stereo not given) | -1.6 | 0.8 | 0.9
C[C@H]1CN([C@@H](C)CO)C(=O)Cc2cc(NS(C)(=O)=O)ccc2O[C@@H]1CN(C)Cc1ccc(Cl)c(Cl)c1 | 97.8* | -1.9 | /
C[C@@H]1CC[C@H](O)/C=C/C(=O)O[C@H](C)CC[C@H](O)/C=C/C(=O)O1 | 107.9* | -2.2 | -1.0
CS/C(Nc1cccc(Cl)c1Cl)=C(/C#N)C(=O)c1cccs1 | 93.8* | / | -0.4
COc1ccc(CCNC(=O)Nc2ccc(C(C)=O)cc2)cc1OC | 11.6 | -2.2 | 2.5
COc1ccccc1NC(=O)C1CC(=O)n2c(nc3ccccc32)N1 (stereo not given) | 3.3 | -3.3 | /
Cc1ccc(-c2nnc3c4ccccc4c(C)nn23)cc1S(=O)(=O)NC1CCCCC1 | 33.0 | 6.3 | -1.8
Cc1ccnc(SCC(=O)Nc2cccc(C(F)(F)F)c2)n1 | 3.0 | -2.0 | -0.8
COc1cc(O)c2c(=O)cc(-c3ccc(O)cc3)oc2c1 | -22.8 | 7.0 | /
SMILES | NOMO-1 viab | STK33 kin inh | PD-1 reverse act
COc1ccccc1/C=C(\C#N)c1ccc(C)cc1 | 16.7 | / | -0.8
COc1ccc([N+](=O)[O-])cc1NC(=O)CN(C)S(=O)(=O)c1ccc(Cl)cc1 | 2.0 | 4.5 | 2.2
CC12CCC(c3c1nn(-c1ccccc1)c3C(F)(F)F)C2(C)C (stereo not given) | 122.6* | / | -5.5
CCOC(=O)Nc1cccc(NC(=O)CC2c3ccccc3Oc3ccccc32)c1 | 71.8 | 2.1 | -0.3
COc1cc2c(cc1O)C1Cc3ccc(O)c(OC)c3CN1CC2 (stereo not given) | 5.7 | 0.7 | -2.3
CCC(Sc1nnnn1-c1ccccc1)C(=O)Nc1sc2c(c1C#N)CCCC2 (stereo not given) | 3.8 | / | -0.5
Cc1cc2nnc(SCC(=O)c3cc(C)n(Cc4ccccc4)c3C)n2c2ccccc12 | 131.2* | / | 1.7
CCOc1ccc(C2(CC(=O)Nc3ccccc3)C(=O)c3ccccc3C2=O)cc1OC | 1.5 | / | -0.8
COc1ccc(S(=O)(=O)Nc2ccc3c(c2)C(=O)N([C@@H](C)CO)C[C@H](C)[C@H](CN(C)Cc2ccc(Oc4ccccc4)cc2)O3)cc1 | 122.8* | 11.3 | /
C[C@@H]1CN([C@H](C)CO)C(=O)Cc2cc(NC(=O)Nc3ccc(C(F)(F)F)cc3)ccc2O[C@H]1CN(C)C | -9.4 | -0.5 | 3.2
CC(NCCc1ccc(O)cc1)C(O)c1ccc(O)cc1 (stereo not given) | -1.5 | 4.2 | /
NC(=O)CSc1oc(-c2ccc(F)cc2)nc1S(=O)(=O)c1ccc(Cl)cc1 | 22.9 | 3.0 | 3.5
COc1ccc(S(=O)(=O)Nc2ccc3c(c2)CC(=O)N([C@@H](C)CO)C[C@@H](C)[C@@H](CN(C)CC2CCCCC2)O3)cc1 | 100.6* | 2.1 | -0.1
CC(=O)OC[C@]12[C@H](OC(C)=O)[C@H](OC(C)=O)[C@@H]3[C@@H](OC(C)=O)[C@@]14O[C@@]3(C)COC(=O)c1cnccc1CC[C@H](C)C(=O)O[C@@]4(C)[C@@H](O)[C@H](O)[C@@H]2OC(C)=O | 118.6* | 0.6 | -2.6
O=S(=O)(c1cccc2c(I)cccc12)N1CCCNCC1 | 64.5 | 7.0 | -1.6
Cc1ccc(S(=O)(=O)N(C)C[C@H]2Oc3ccc(NC(=O)Nc4ccc(C(F)(F)F)cc4)cc3CC(=O)N([C@@H](C)CO)C[C@@H]2C)cc1 | 25.7 | 3.9 | -0.4
CCC(=O)Nc1ccc(OCc2nc3ccccc3s2)cc1 | -6.9 | -1.1 | /
COC(=O)CN(c1cccc(C)c1)S(=O)(=O)c1ccc(Cl)c(Cl)c1 | 8.4 | 4.0 | /
C[C@@H]1CCCCO[C@@H](CN(C)Cc2ccncc2)[C@@H](C)CN([C@H](C)CO)C(=O)c2cc(NC(=O)Nc3ccc(F)cc3)ccc2O1 | -5.9 | -1.8 | /
CC(C)NC(=O)Nc1ccc2c(c1)C(=O)N([C@H](C)CO)C[C@H](C)[C@H](CN(C)Cc1ccncc1)OCCCC[C@@H](C)O2 | 18.7 | -0.1 | 0.8
C[C@@H]1CCCCO[C@H](CN(C)Cc2ccc(C(=O)Nc3ccccc3N)cc2)[C@@H](C)CN([C@H](C)CO)C(=O)c2cc(NS(=O)(=O)c3cn(C)cn3)ccc2O1 | 40.2 | / | 0.1
C[C@@H]1CCCCO[C@H](CN(C)Cc2ccc3c(c2)OCO3)[C@@H](C)CN([C@H](C)CO)C(=O)c2cc(NC(=O)Nc3ccc(F)cc3)ccc2O1 | 70.1 | -4.5 | -3.3
N#C/C(=C\c1cc(Cl)cc(Cl)c1)c1cccnc1 | 83.3* | 5.7 | -2.8
COc1cc(-c2cc(O)c(OC)c(OC)c2)cc(O)c1OC | 6.3 | -0.9 | -0.5
COc1ccc(OCC(O)Cn2nc(C)cc2C)cc1 (stereo not given) | 8.3 | / | 0.9
